Source: PubChem
Many of the other results were omitted from the sample, so hits are more common in it than they were.
KDM5B inh: KDM5B demethylase inhibition; KDM5B demethylase, FDH-coupled NADH fluorescence (FDH is formaldehyde dehydrogenase); Potency, µM (series often up to 57.7 µM), hits mostly inhibitors; 2.6% of 220,000 active; AID 1347165; active = well fitted inhibition curve with a large enough effect; note: 0% is about no effect; nearly all actives have a fitted effect of over 70% in size
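Compound dilutions met 200 nM (final) KDM5BΔAP for 10 min at room temperature before substrate addition. The substrate mix held 12.5 µM H3K4me3 with cofactors 25 µM α-ketoglutarate and 50 µM Fe²⁺. NADH signal gain over 30 min defined activity.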
* marks the source's active call; other numbers are inactive results; i = inactive. Potency is the fitted concentration of half-maximal effect.

SMILES | KDM5B inh
C/C(=C\c1ccccc1)C(=O)Nc1ccccc1C(C)C | i
COc1cc(-c2nc(-c3c(C)noc3C)cc3cc(C)oc23)ccn1 | 35.5µM*
CCCC(C)NC(=O)C1CCN(C(=O)c2ccc(C(F)(F)F)cc2)CC1 (configuration not stated) | i
COc1cc2c(cc1CN1CCCC(CO)(CC=C(C)C)C1)OCCO2 (configuration not stated) | i
O=c1cc(-c2cccnc2)oc2c(NCCc3ccccn3)nccc12 | i
COc1ccc(S(=O)(=O)N2C[C@@H]3C[C@H](C2)c2ccc(NC(=O)c4ccc(C#N)cc4)c(=O)n2C3)cc1 | i
O=C(Nc1ccc(C2(C(=O)N3CCN(c4ccccn4)CC3)CCCCC2)cc1)C1CC1 | 28.2µM*
OCC1(Cc2ccccc2F)CCCN(c2nccc(C(F)(F)F)n2)C1 (configuration not stated) | 25.1µM*
COC(=O)c1ccccc1NC(=O)CN(c1cccc(C)c1C)S(C)(=O)=O | i
C#CCNC(=O)[C@H]1C[C@@H](O)[C@H](O)[C@@H]2N=C(Nc3cccc4ccccc34)S[C@@H]21 | 8.91µM*
COc1ccc(-c2cc(C(=O)NCC3CC3)c3c(C4CCNC4)noc3n2)cc1 (configuration not stated) | 79.4µM*
COCCN1C(=O)c2ccccc2C(C(=O)Nc2ccc(C(=O)OC)cc2)C12CCCC2 (configuration not stated) | i
O=C(O)C(c1c[nH]c2ccc(Cl)cc12)N1CCN(Cc2ccccc2)CC1 (configuration not stated) | i
CN1CC(=O)N(C2CCNCC2)Cc2c1ncnc2N1CCCCC1 | i
COc1cccc(CC(=O)N2CCCCCCNC(=O)[C@H]3CCCC[C@H]32)c1 | i
O=C(/C=C/c1ccccc1Br)c1ccc(O)c(CCCl)c1 | i
Cc1cc(F)ccc1NC(=O)Cn1cnc2c1c(=O)n(C)c(=O)n2C | i
Cn1nc(C(=O)NC2CCCc3ccccc32)c2ccccc2c1=O (configuration not stated) | i
CC(=O)c1ccc(C(=O)N2CC=C(c3ccccc3)CC2)s1 | i
CC(C)c1nn2c(=O)cc(CN3CCN(c4ncccn4)CC3)nc2s1 | i
COc1ccccc1-c1[nH]nc2ncc(C(=O)N3CCNC(=O)C3)nc12 | i
Cc1cc(C(=O)NCC(F)(F)F)c2c(C3CCNCC3)noc2n1 | i
CCCCOC(=O)C(C)Oc1ccc2c(=O)c(Oc3ccc(C(C)(C)C)cc3)coc2c1 (configuration not stated) | i
CC(=O)NC(NC(C)=O)C(Cl)Cl | i
O=C(CSc1nnc2ccc(-c3ccncc3)nn12)N1CCN(c2ccccc2)CC1 | i
SMILES | KDM5B inh
O=C1C(O)=C(c2ccc(Cl)cc2)C(c2ccccc2F)N1Cc1ccccc1 (configuration not stated) | i
CN1CCN(C(=O)N2Cc3ccccc3OC3(CCN(C(=O)N(C)C)CC3)C2)CC1 | i
O=C(Nc1cnc(-c2ccccc2)nc1)c1ccccc1 | i
O=C(Cc1ccc(-n2cnnn2)cc1)NC1CCOC2(CCOCC2)C1 (configuration not stated) | i
O=C(Nc1cc(F)cc(F)c1)c1n[nH]c(=O)c2ccccc12 | i
Cc1nc2sccn2c1-c1csc(Nc2ccccc2Cl)n1 | i
O=C(c1ccccc1)N1CCN(Cc2ccc(=O)n(CC3CC3)c2)CC1 | i
CC(NC(=O)c1ccc(Cl)o1)c1nc(-c2ccc(F)cc2)no1 (configuration not stated) | i
COc1ccc(NC(=O)c2cnc3n[nH]c(-c4ccc(OC)cc4C)c3n2)cc1 | i
N#Cc1cccc(NC(=O)c2nn(Cc3ccccc3)c(=O)c3ccccc23)c1 | i
C=CC[C@H]1Cc2c(Br)cc(Br)c(Br)c2[C@H](CC=C)N1 | i
COc1ccc(CCNC(=O)Cn2nc(-c3ccc(OC)cc3)ccc2=O)cc1 | i
O=C(NCCc1cccnc1)c1ccc(Cl)cc1 | i
Cc1cc(C)n(C(C)CC(=O)Nc2ccc(C)c(F)c2)n1 (configuration not stated) | i
O=C1CCN(S(=O)(=O)c2ccccc2)CCCN(C(=O)CCc2nc3ccccc3[nH]2)CCN1 | i
O=C(NCCc1ccc(Cl)cc1)c1nc(-c2ccc(Cl)nc2)c2ccccn12 | 50.1µM*
O=C(c1nc(-c2cccc(C(F)(F)F)c2)c2cnccn12)N1CCCC1 | 31.6µM*
CCSc1ncc2c(=O)n(CC(=O)Nc3cccc(Br)c3)cnc2n1 | i
O=C(NCc1ccc(F)cc1)c1nc(-c2ccc(Cl)cc2)c2ccccn12 | 25.1µM*
c1ccc(-c2cnc(Nc3ccc4c(c3)OCCO4)c3c2CCO3)cc1 | 39.8µM*
O=C(NCc1nnc2c(-c3nc(C4CC4)no3)cccn12)c1cc(Cl)ccc1F | 28.2µM*
COc1ccc(Cl)cc1C(=O)N1CCc2nc3cc(-c4ccccc4)[nH]n3c(=O)c2C1 | 25.1µM*
CCn1cnnc1CC1CCN(C(=O)CCC(=O)n2nc(C)c3ccccc32)CC1 | i
Cc1ccccc1-c1cc2c(nc1-c1ccccc1)nc(C(=O)NCCN(C)C)n2C | i
COC(=O)c1cc(-c2ccc(F)cc2)nc2onc(C3CC3)c12 | i
SMILES | KDM5B inh
COc1ccc(CNC(=O)c2cccc(OC)c2)cc1 | i
N#CC1(NC(=O)CSc2c(Cl)cccc2Cl)CCCCC1 | i
Cc1cc(-c2cc3[nH]ccc3c(C(=O)NCc3c(C)cc(C)[nH]c3=O)n2)ccn1 | 11.2µM*
Cc1ccccc1CNC(=O)Cn1cnc2c1c(=O)n(C)c(=O)n2C | i
CCOc1ccc(C(C)=O)cc1COC(=O)COc1ccc(Cl)c(C)c1 | i
COc1cc(-c2cc(C)c3c(OC)ccc(OC)c3n2)cc2c1OCCNC2 | i
N#CCCN1CCCC1CCc1ccccc1 (configuration not stated) | i
CCOc1ccc(NC(=O)Cn2nnc3sc4c(c3c2=O)CC(C)(CC)OC4)cc1 (configuration not stated) | i
COc1ccc(CN2CCNc3cc(Nc4cccnc4)ncc3C2)cc1O | i
CC(C)N1CC[C@@H]2[C@H]1C(=O)NC[C@H](CCC(=O)N1CCN(c3ccccn3)CC1)N2C | 31.6µM*
CCN(Cc1cc2ccc(C)cc2[nH]c1=O)C(=O)c1ccccc1C | i
COc1cccc2c1OC1OC2Oc2c(OC)cccc21 | i
Cc1nc(C)c(C(=O)NCc2cccs2)s1 | i
COCCNC(=O)c1c(C)sc2ccn(Cc3ccc(F)cc3)c(=O)c12 | i
COc1ccccc1CCC(=O)N1C[C@@H](CO)[C@H](c2ccncc2)C1 | i
N#Cc1cccc(C(=O)OCc2ccccn2)c1 | i
COc1ccc(-n2c(=O)c(C#N)cc3c(=O)n4cccc(C)c4nc32)c(OC)c1 | i
Cn1ccc2c(C(=O)NCc3cccnc3)nc(-c3ccncc3)cc21 | i
O=C(c1cc2n(n1)CC(c1ccc(Cl)cc1)OC2)N1CCN(c2ccccc2Cl)CC1 (configuration not stated) | i
COc1cc(OC)cc(-c2nc3ccc(-c4ccc(OC)c(OC)c4OC)cc3o2)c1 | 25.1µM*
Cc1ccc(SC(C)C(=O)NC2CCCC2)cc1C (configuration not stated) | i
COCC1CN(S(=O)(=O)Cc2ccccc2)CC12CCNCC2 (configuration not stated) | i
Cc1c(-c2ccccc2)c(=O)oc2ccc(OS(=O)(=O)c3ccc(F)cc3)cc12 | i
Cc1cccc(C(=O)NCCC(=O)NCc2ccccc2F)c1 | i
CCCc1ccc(NC(=O)Cc2c[nH]c3ccccc23)cc1 | i
CCn1c(SCCC(=O)O)nc2c(=O)n(C)c(=O)n(C)c21 | i
CCc1ccc(NC(=O)Cc2nc(-c3cc(C)n(-c4cc(C)on4)c3C)cs2)cc1 | i
